Most compounds without a hit are left out; they make up all but 22% or so of the library.
Measles CPE = protection of cells from measles virus; Measles virus-infected cells, CPE protection, absorbance; protection (pct of control), % at 4 µM; actives 1.5% (n = 140,000); in the data active = protection mostly above about 24%, no sharp cut-off; inactive = mostly below about 26%
CYP2C19 inh = blocks human cytochrome P450 2C19. AID 778. CYP2C19 Supersomes, luciferin-H EGE luminescence, 30 min. actives 21% (n = 96,000). inhibition, % at 5 µM;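 active = CYP2C19 inhibition above a set limit at 5 µM in the primary screen, cut at about 50% in these data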;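 note: plate controls were negative control wells for no effect and 2.5 mM tranylcypromine positive control for full effect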
CYP2C9 activ = activators of human CYP2C9 | P11712 | recombinant CYP2C9, luciferin-H conversion, luminescence; hits give high values; factor 1 = untreated enzyme, 0 = blocked | activation factor at 5 µM | actives 1.4% (n = 96,000) | AID 1024;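 active = activation factor of 2 or more for CYP2C9 at a 5 µM dose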;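 note: 0 = sulfaphenazole-blocked wells and 1 = vehicle-only wells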
Target sequence (P11712 whole entry, looked up): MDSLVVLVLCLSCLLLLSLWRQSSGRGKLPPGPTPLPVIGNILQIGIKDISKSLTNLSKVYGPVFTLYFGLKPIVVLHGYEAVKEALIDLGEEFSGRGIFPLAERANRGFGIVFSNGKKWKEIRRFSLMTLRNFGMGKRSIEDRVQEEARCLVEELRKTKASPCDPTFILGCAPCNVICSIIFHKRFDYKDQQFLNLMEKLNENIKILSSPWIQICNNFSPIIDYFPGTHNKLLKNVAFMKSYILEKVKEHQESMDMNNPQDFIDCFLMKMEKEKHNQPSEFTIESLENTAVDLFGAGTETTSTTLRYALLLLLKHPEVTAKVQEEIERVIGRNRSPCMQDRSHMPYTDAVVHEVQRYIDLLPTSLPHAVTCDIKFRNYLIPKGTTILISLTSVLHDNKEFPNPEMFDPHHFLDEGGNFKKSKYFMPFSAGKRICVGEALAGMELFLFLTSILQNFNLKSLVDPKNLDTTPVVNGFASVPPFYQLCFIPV
CYP2C9 inh = blocks human cytochrome P450 2C9. P11712. CYP2C9 Supersomes, luciferin-H conversion, luminescence. inhibition, % at 5 µM. actives 20% (n = 96,000);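 active = blocking of liver enzyme CYP2C9 beyond about 50% at 5 µM, limit read from the data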
CYP2C19 act = cytochrome P450 2C19 (human) activation; P33261; recombinant CYP2C19, luciferin-H EGE luminescence; hits give high values; 0 = fully inhibited enzyme, 1 = untreated enzyme; activation factor at 5 µM; 96,000 tested, under 10 active; AID 1025;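 active = activation factor of at least 2 at 5 µM in the primary screen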;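 note: 0 = wells with 2.5 mM tranylcypromine and 1 = vehicle-only wells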
Active calls of the source: *; · = no result given.

SMILES	Measles CPE	CYP2C19 inh	CYP2C9 activ	CYP2C9 inh	CYP2C19 act
O=C(CCc1ccccc1)Nc1ccc2c(c1)OCCO2	15	5	0.8	20	1
O=C(COC(=O)c1ccc(S(=O)(=O)NCc2ccco2)cc1)Nc1ccccc1OC(F)F	7	5	0.2	76*	1
O=C(O)c1ccccc1SCC(=O)N1CCCCC1	40*	-5	0.9	10	1.1
O=C(COc1ccccc1-c1ccccc1)NCCN1C(=O)S/C(=C\c2cccnc2)C1=O	14	·	·	·	·
CC(NC(=O)CSc1ncnc2nc[nH]c12)c1ccccc1 (configuration not stated)	16	23	0.1	94*	0.8
C=CCSc1nccc(-c2cc(Cl)sc2Cl)n1	5	80*	0.3	72*	0.2
COC(=O)c1sc2ccccc2c1NC(=O)c1ccc(S(=O)(=O)N2CCC(C)CC2)cc1	9	·	·	·	·
CCn1c(SCc2ccccc2Cl)nc2ccccc21	10	39	1.2	-19	0.6
CCOc1ccc(NC(=O)C2CCN(c3nnnn3-c3ccccc3)CC2)cc1	4	·	·	·	·
Oc1ccccc1-c1nc(NCCN2CCOCC2)c2ccccc2n1	11	89*	0	97*	0.1
CN(c1ccccc1)c1nc(-n2ccnc2)nc(-n2ccnc2)n1	7	79*	0.6	44	0.2
O=C(CN1CCCCC1)Nc1ccc(S(=O)(=O)N2CCCCCC2)cc1	5	-2	0.9	13	1
O=C(NNC(=O)c1cc(-c2ccccc2)n(-c2ccccc2)n1)c1cccc([N+](=O)[O-])c1	8	·	·	·	·
CCOc1ccccc1C(=O)OCC(=O)Nc1cc(Cl)ccc1Oc1ccccc1	4	·	·	·	·
Cc1cccc(-n2c(C)nc3sccc3c2=O)c1	2	42	1	2	0.6
C=CCN=C(NC#N)SCC(=O)NCc1ccccc1	5	51*	0.8	17	0.5
O=C(CSc1nnnn1C1CCCC1)Nc1cccc(NC(=O)c2ccco2)c1	4	83*	0.2	83*	0.2
CCCCn1c(SCC(=O)Nc2nnc(CC)s2)nc2c1c(=O)n(C)c(=O)n2C	8	-7	1	1	1.1
OCCSc1nncn1/N=C/c1c[nH]c2ccccc12	5	14	0.7	30	0.9
Cc1ccc(OCC(=O)Nc2cccc3nsnc23)c(C)c1	14	74*	0.9	8	0.3
O=C1COc2ccc(C(=O)c3ccccc3C(=O)O)cc2N1	8	·	·	·	·
CC1Cc2ccccc2N1C(=O)Cn1c(=O)oc2cc(S(=O)(=O)NC3CCCC3)ccc21 (configuration not stated)	10	31	0.3	69*	0.7
COc1cc(CNc2ccc3[nH]c(=O)[nH]c3c2)ccc1OCC(=O)NC(C)(C)C	36	21	0.6	38	0.8
CC12C(=O)N(CCC(=O)O)C(=O)C1C1C=CC2C1 (configuration not stated)	20	7	1	2	0.9
CC(NC(=O)C1CCCN(S(=O)(=O)c2cccc3nonc23)C1)c1ccccc1 (configuration not stated)	4	37	0.5	53*	0.6
SMILES	Measles CPE	CYP2C19 inh	CYP2C9 activ	CYP2C9 inh	CYP2C19 act
O=C(NCc1ccccc1)c1ccccc1OCC(=O)N1CCCCC1	10	73*	0	100*	0.3
COC(=O)CNC(=O)COC(=O)c1cc(Cl)cc(Cl)c1N	15	·	·	·	·
COc1ccc(S(=O)(=O)N2CCC(C(=O)NCCC3=CCCCC3)CC2)cc1OC	5	50	1	-4	0.5
CCC(=O)Nc1cccc2c1C(=O)N(C)C2=O	4	·	·	·	·
Cc1cccc(-c2nc3ccccc3c(=O)n2NC(=O)c2ccc([N+](=O)[O-])c(C)c2)c1	6	·	·	·	·
CCC1Oc2ccc(C)cc2N(Cc2cccc(C)c2)C1=O (configuration not stated)	15	19	0.8	21	0.8
Cc1ccc(S(=O)(=O)Nc2cc(NC(=O)CN3CCOCC3)ccc2Cl)cc1	10	33	0.1	86*	0.7
Cc1nc(N2CCN(Cc3ccc4c(c3)OCO4)CC2)nc2c1C(=O)CC(c1ccco1)C2 (configuration not stated)	6	73*	0.1	88*	0.3
Cc1ccc(SC(C)C(=O)Nc2ccc(S(=O)(=O)N3CCOCC3)cc2)cc1 (configuration not stated)	3	37	0.4	60*	0.6
COC(=O)c1ccc(NC(=O)CN(Cc2ccc(Cl)cc2)S(C)(=O)=O)cc1	10	95*	0.2	82*	0.1
CC(C)(C)NC(=O)COc1ccc(CNCc2cccs2)cc1	4	24	1	2	0.8
O=C(c1ccc(C(=O)N2CCCc3ccccc32)nc1)N1CCCc2ccccc21	·	12	0.9	11	0.9
O=C1NN(c2ccc(F)c(Cl)c2)C(=O)/C1=C\c1cccc(OC(=O)c2cccs2)c1	8	-17	0.5	51*	1.2
CCSc1nc(N2CCOCC2)c2c(c1C#N)CCCC2	6	70*	0.1	91*	0.3
COC(=O)CSc1nnc(-c2ccccc2O)n1-c1ccc(C)cc1	5	57*	0.6	37	0.4
CCOC(=O)c1oc2cccc(O)c2c1CN1CCOCC1	3	60*	0.6	37	0.4
Cc1cccc(NC(=O)CCCSc2nc3ccccc3[nH]2)c1	5	·	·	·	·
O=C1COc2ccccc2N1Cc1ccccc1Cl	31	80*	0.8	22	0.2
O=c1c2ccccc2nc(/C=C/c2ccc([N+](=O)[O-])o2)n1CCCO	7	16	0.9	11	0.8
Cc1ccc(-c2noc(CCC(=O)NCCc3ccccc3Cl)n2)cc1	5	33	0.6	39	0.7
CCO/N=C(\C)c1c(O)c(CC)c(-c2ccccc2)n(-c2ccccc2)c1=O	21	·	·	·	·
CCNS(=O)(=O)c1ccc(C(=O)Nc2ccccc2)cc1	18	-11	0	97*	1.1
CCn1c(CNc2cccc(Cl)c2)nnc1SCc1ccccc1	3	56*	0.7	33	0.4
Cc1cc(C)cc(NC(=O)C2CCN(S(=O)(=O)c3c(C)n[nH]c3C)CC2)c1	2	22	1.7	-72	0.8
CCSc1nnc(NC(=O)C(Cc2ccccc2)n2cccc2)s1 (configuration not stated)	7	-18	1.3	-30	1.2
CCn1c(SCC(=O)N2CCN(c3ccccc3F)CC2)nnc1-c1ccoc1C	14	54*	0.5	53*	0.5
Cc1ccc(C(CC(=O)N2CCOCC2)c2ccco2)cc1 (configuration not stated)	10	84*	0.8	22	0.2
C=CCn1c(SCc2nc3scc(-c4ccccc4)c3c(=O)[nH]2)nnc1-c1ccccc1F	32	·	·	·	·
Nc1ccc2c(c1)C(=O)C(=O)c1ccccc1-2	0	98*	0.1	87*	0

Screening data: PubChem, several laboratories
